Compounds with a hit are over-represented: about 11% of the library has one in this group of screens.
HP1b binding inh = HTS for Inhibitors of HP1-beta Chromodomain Interactions with Methylated Histone Tails; Chromobox protein homolog 1 (Homo sapiens), P83916; AlphaScreen HP1-beta / biotin-H3K9me3 peptide binding; Potency, µM (top dose mostly 114 µM), inactives show top-dose activity change, negative = inhibition, most hits filed as inhibitors; hit rate 0.56% among 390,000; AID 540317, 2011; note: nearly all actives have a fitted effect of over 70% in size
Target sequence (P83916 whole entry, looked up): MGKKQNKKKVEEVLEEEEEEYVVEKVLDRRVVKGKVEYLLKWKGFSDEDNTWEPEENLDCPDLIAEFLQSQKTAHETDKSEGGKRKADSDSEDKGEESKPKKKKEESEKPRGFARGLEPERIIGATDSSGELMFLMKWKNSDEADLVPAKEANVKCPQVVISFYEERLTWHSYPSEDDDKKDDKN
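HP1-beta protein (50 nM final) preincubated 30 min at room temperature with biotinylated H3(1-18)K9me3 peptide (50 nM) in PBS pH 7.4, 0.01% Tween-20, then compound added for 30 min. AlphaScreen streptavidin donor/nickel chelate acceptor beads (10 ug/mL final), 30 min dark, luminescence read.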
L3MBTL1 inh = qHTS Assay for the Inhibitors of L3MBTL1; Lethal(3)malignant brain tumor-like protein 1 (Homo sapiens), Q9Y468; AlphaScreen L3MBTL1–H3K9me1 peptide binding; Potency, µM (series often up to 57.1 µM), without a hit: at the top dose activity, negative = inhibition, most hits filed as inhibitors; hit rate 0.66% among 230,000; note: % is set by controls: 0 for no effect and ±100 for the full control effect; nearly all actives have a fitted effect of over 60% in size
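Read-out is AlphaScreen signal from streptavidin donor and nickel chelate acceptor beads (10 ug/mL final each) bridging L3MBTL1 (50 nM) and biotinylated K9-monomethylated H3(1-15) peptide (75 nM), after 30 min compound exposure at room temperature.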
G9a inh = qHTS Assay for Inhibitors of Histone Lysine Methyltransferase G9a; G9a H3K9 monomethylation, AlphaScreen, 2 h; Potency, µM (series often up to 102 µM), for the others: at the top dose activity, negative = inhibition, hits mostly inhibitors; hit rate 8.8% among 350,000; note: % is set by controls: 0 for no effect and ±100 for the full control effect; nearly all actives have a fitted effect of over 75% in size
Target sequence (Q96KQ7 913-1193 limits assumed): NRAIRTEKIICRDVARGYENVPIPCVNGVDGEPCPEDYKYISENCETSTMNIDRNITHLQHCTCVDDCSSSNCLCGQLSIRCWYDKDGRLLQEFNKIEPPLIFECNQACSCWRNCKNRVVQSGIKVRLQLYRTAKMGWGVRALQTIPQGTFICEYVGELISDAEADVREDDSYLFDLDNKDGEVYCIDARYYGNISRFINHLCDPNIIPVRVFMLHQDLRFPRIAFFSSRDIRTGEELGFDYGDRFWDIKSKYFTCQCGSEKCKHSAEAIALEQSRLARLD
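G9a (20 nM) was preincubated 15 min with compound, then reacted 2 h at room temperature with 500 nM biotin-H3K9 peptide and 20 µM SAM. Monomethyl-H3K9 detected by AlphaScreen using anti-H3K9me1 antibody.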
BAZ2B block = qHTS Assay for Inhibitors of BAZ2B; AlphaScreen BAZ2B-H3K14Ac peptide displacement; Bromodomain adjacent to zinc finger domain protein 2B (Homo sapiens), Q9UIF8; Potency, µM (doses to about 114 µM), inactives show at the highest dose activity change, negative = inhibition, hits mostly inhibitors; hit rate 4.4% among 360,000; note: % is set by controls: 0 for no effect and ±100 for the full control effect; nearly all actives have a fitted effect of over 60% in size
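AlphaScreen displacement: compounds (up to 110uM) incubated 30 min at room temperature with a preformed 50 nM BAZ2B/50 nM biotinylated H3K14Ac peptide complex in PBS pH 7.4 with Tween-20. Donor and acceptor beads at 10 ug/mL final added, 20 min light-protected before reading.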
JMJD2A Tudor inh = qHTS Assay for Inhibitors of JMJD2A-Tudor Domain; Lysine-specific demethylase 4A (Homo sapiens), O75164; AlphaScreen JMJD2A-Tudor / H3K4me3 peptide binding; Potency, µM (top dose mostly 114 µM), without a hit: top-dose activity change, negative = inhibition, hits mostly inhibitors; hit rate 4.4% among 390,000; AID 504339, 2011; note: % is set by controls: 0 for no effect and ±100 for the full control effect; nearly all actives have a fitted effect of over 50% in size
Starred values were filed as active, the others as inactive; ? = inconclusive; · = not tested or not shown; ! = not active in a repeat; [ ] = dose if it differs, or a comment. Calls come from the whole dose curve; as a rule, active = well fitted inhibition curve with a large enough effect; inconclusive = small, poorly fitted or top-dose-only effect; inactive = no such curve, though single readings can be large or run the other way. Potency is the fitted concentration of half-maximal effect.

SMILES	HP1b binding inh	L3MBTL1 inh	G9a inh	BAZ2B block	JMJD2A Tudor inh
Cc1cccc(Cn2c(CN3CCC(C(=O)NCCc4ccccc4)CC3)cc3ccccc32)c1	37.3%	·	-8.3%[59 µM]	-12.5%	-19.7%
CC1CCN(c2nc3ccc(C(=O)N4CCN(Cc5ccc6c(c5)OCO6)CC4)cc3s2)CC1	15.4%	·	28.2µM*	?	?
CCOc1ccc(C(=O)N2CCc3cc(OC)c(OC)cc3C2COc2ccc3c(C)cc(=O)oc3c2)cc1OCC (stereo not given)	0.9%	·	3.0%[59 µM]	0.0%	-16.7%
COc1cc(OC)cc(C(=O)N2CCN(C3CCN(Cc4ccccc4)CC3)CC2)c1	?	·	2.51µM*	14.1µM*	1.12µM*
Cc1[nH]c2ccc(F)cc2c1CCN(Cc1cccnc1)C(=S)Nc1ccccc1	-1.5%	·	56.2µM*	·	?
COc1ccc(Nc2ccc(Nc3ccc(OC)cc3)nn2)cc1	28.9%	-1.7%	-0.5%	9.5%	-27.5%
COc1ccc(Cl)cc1NC(=O)NCCc1c(C)nn(C)c1C	31.0%	·	-1.6%[12.7 µM]	-1.8%	13.9%
Oc1cccc(Nc2ncnc3c2oc2ccccc23)c1	21.6%	·	50.1µM*	?	-27.4%
C/C(=N\NC(=S)Nc1ccc(F)cc1)c1ccc2c(c1)OCCO2	?	?	?	35.5µM*	31.6µM*
O=C(c1ccco1)c1coc2c1cc(O)c1ccccc12	-1.7%	-11.5%	39.8µM*	-20.9%	?
O=C(Nc1ccc2c(c1)OCO2)C1CCN(Cc2cc3c(cc2O)OCO3)CC1	?	·	31.6µM*	-35.5%	?
O=C(NCc1ccc(F)cc1)c1cccc2c1C(=O)c1ccc(N3CCOCC3)cc1S2(=O)=O	44.3%	0.5%	4.8%[0.501 µM]	-7.5%	79.4µM*
COc1ccc2[nH]c3c(c2c1)[C@@H]1CCN2C(=O)CCC[C@H](C3)[C@H]12	11.4%	-6.7%	31.6µM*	?	-22.2%
Cc1cccc(-c2noc(-c3cccnc3NCc3ccco3)n2)c1	34.7%	·	-34.2%[59 µM]	-11.1%	-16.2%
Cc1nc(N=Nc2cc(S(=O)(=O)O)c3cc([N+](=O)[O-])cc(S(=O)(=O)O)c3c2)c(COP(=O)(O)O)c(C=O)c1O	·	·	3.55µM*	·	·
CCc1ccc(S(=O)(=O)c2nnn3c2nc(Nc2ccc(F)cc2)c2cc(Cl)ccc23)cc1	34.5%	·	7.7%[59 µM]	-0.8%	1.1%
Cc1ccccc1Nc1nc(N)c(C(=O)c2ccccc2Cl)s1	-25.4%	·	-48.8%[59 µM]	31.6µM*	56.2µM*
COc1ccc(CN2CCN(C)CC2)cc1OCc1ccccc1	36.2%	·	?	-8.0%	-19.6%
Cc1ccc(C(=O)N2NC(c3ccc(F)cc3)C3C(=O)N(c4ccc(C)cc4)C(=O)C32)cc1 (stereo not given)	82.7%	-4.8%	-9.3%	-3.6%	-7.7%
CCNC(=O)CC1SC(=Nc2cccc3ccccc23)N(C)C1=O (stereo not given)	16.1%	1.6%	50.1µM*	2.8%	-13.7%
Cc1ccc(C)c(-n2cc(CN3CCNC(=O)CC3)c(-c3ccccc3)n2)c1	22.6%	-5.5%	?	-30.2%	-20.3%
Cn1ccnc1C(=O)c1ccc(NN)c([N+](=O)[O-])c1	-15.9%	-14.2%	22.4µM*	?	-32.2%
NC(=S)N=Nc1c(O)cc(O)c2[nH]c(=O)ccc12	17.8µM*	·	·	·	50.1µM*
C[n+]1ccccc1/C=C/c1ccccc1Cl	3.9%	-3.4%	?	56.2µM*	-11.4%
CCc1ccc(C(=O)NC(=S)Nc2ccc(N3CCOCC3)cc2)cc1	?	-28.8%	6.31µM*	20µM*	?
SMILES	HP1b binding inh	L3MBTL1 inh	G9a inh	BAZ2B block	JMJD2A Tudor inh
CN(Cc1ccccc1)C(=O)c1ccc(CSc2nc3cccnc3n2Cc2ccccc2)cc1	21.3%	·	-21.8%[59 µM]	-12.4%	-31.7%
COc1ccc(Nc2nc(C)cc(=O)[nH]2)cc1	11.8%	·	-44.2%	-23.8%	-14.6%
CCC(C)Sc1cc(-c2nc3ccc(C)cn3c2NCc2ccccc2)ccc1OC (stereo not given)	?	·	·	·	56.2µM*
Cc1ccc(NC(=O)c2sc3nc(-c4ccncc4)ccc3c2N)cc1	40.8%	·	?	1.0%	1.7%
CCc1nn(C(C)C(=O)NCCc2ccccc2)c(=O)c2cc3occc3n12 (stereo not given)	17.8%	·	·	-2.4%	-9.0%
CC(C)c1ccc(Nc2c(-c3ccccn3)nc3ccccn23)cc1	?	·	?	22.4µM*	31.6µM*
O=C(NC(=S)N1CCCCCC1)c1ccccc1Cl	9.6%	·	52.5%[59 µM]	0.6%	-14.3%
Cc1cccc(C(=O)N2CCc3cc(CNC(=O)c4cc5ccccc5[nH]4)ccc32)c1	-12.0%	·	-16.0%[59 µM]	-8.9%	-27.0%
CCOC(=O)c1nnc2ccnn2c1N	2.1%	2.4%	?	-3.3%	89.1µM*
COc1cc(NC(=O)CN2CCN(c3ccccc3O)CC2)c(C)cc1[N+](=O)[O-]	15.2%	-9.7%	10µM*	-8.2%	-16.2%
CC1CCCCN1S(=O)(=O)c1cc2c(=O)nc3ccccn3c2cc1Cl (stereo not given)	44.6%	·	2.5%[59 µM]	3.3%	-6.1%
O=C(CSc1cccc2cccnc12)N/N=C/c1cccc(O)c1	31.4%	-1.7%	2.7%	-1.0%	-13.8%
Cc1ccc(C(C)C)c(OCCn2ccnc2C)c1	?	-2.6%	10µM*	50.1µM*	1.26µM*
Cc1ccsc1C(=O)OCC(=O)N1CCc2ccccc2C1	15.8%	22.9%	0.9%	4.2%	-1.0%
Cc1cc(/C=N/n2cnnc2)c(C)n1-c1ccccc1	0.5%	·	6.0%[59 µM]	-13.2%	-5.6%
Cc1nn(CCCC(=O)NCc2cccc(Cl)c2)c(=O)c2c1sc1ccccc12	35.5%	·	-30.0%[59 µM]	2.0%	7.0%
CO[C@H]1C[C@@H]2CC[C@@H](C)[C@@](O)(O2)C(=O)C(=O)N2CCCC[C@H]2C(=O)OC([C@H](C)C[C@@H]2CC[C@@H](O)[C@H](OC)C2)CC(=O)[C@H](C)/C=C(\C)[C@@H](O)[C@@H](OC)C(=O)[C@H](C)C[C@H](C)/C=C/C=C/C=C/1C (stereo not given in full)	·	·	25.1µM*!	·	·
C/C(=N/OC(=O)c1ccc(C)cc1)c1ccc(N2C(=O)C3CCCCC3C2=O)cc1 (stereo not given)	-10.7%	12.9%	-26.7%	9.6%	39.8µM*
COc1cccc(NC(=O)CN(C)C(=O)c2ccc3c(c2)C(=O)N(CCC(C)C)C3=O)c1	14.3%	-2.2%	-4.4%[12.7 µM]	3.0%	-25.5%
Cc1ccc(Cl)cc1N1C(=O)N(Cc2ccc(C#N)cc2)c2ccccc2S1(=O)=O	48.2%	·	7.8%[59 µM]	-9.8%	-5.0%
COc1ccc([C@H]2CC(=O)C=C(c3cc(OC)ccc3OC)C2)cc1	29.5%	-7.0%	18.1%[2.33 µM]	-7.3%	-25.9%

From PubChem
